Potency, outcome and max activation data for eleven compounds are collected here from PubChem BioAssay (Tox21).

Experiment [1] is described as follows: Caspase-3/7 induction in HepG2 cells by small molecules, qHTS assay (AID 1346978). Also: nearly all actives have a fitted effect of over 15% in size. Summed up: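 Caspase-3/7 induction was measured by Caspase-Glo 3/7 luminescence (30 min, room temperature) after a 17 hr compound exposure of wild-type HepG2 cells seeded at 2,000 per well and pre-incubated 5 hr.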
On the technique in general: Quantitative high-throughput screening tests each substance at several concentrations.

The nature of experiment [2]: Caspase-3/7 induction in CHO-K1 cells by small molecules, qHTS cell viability counter screen (AID 1346979). Also: nearly all actives have a fitted effect of over 35% in size. Summed up:
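CHO-K1 wt, 1,500 cells/well; 5hr pre-incubation 37C/5% CO2; compound pin transfer (DMSO); 16hr exposure; CellTiter-Fluor added, 1hr, fluorescence read.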

Experiment [3] is described as follows: Caspase-3/7 induction in CHO-K1 cells by small molecules, qHTS assay (AID 1346980). Also: nearly all actives have a fitted effect of over 15% in size. In short, it runs like this: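 Luminescent Caspase-Glo 3/7 read (30min, room temperature) quantified apoptosis induction. Cells were wild-type CHO-K1, treated with compound for 17hr at 37 C and 5% CO2.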
The nature of experiment [4]: Caspase-3/7 induction in HepG2 cells by small molecules, qHTS cell viability counter screen (AID 1346981). Also: series mostly up to about 92 µM; nearly all actives have a fitted effect of over 30% in size. In short, it runs like this:
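Wild-type HepG2 cells (2,000/well) were allowed to settle for 5 hr at 37 C, 5% CO2, then dosed with compounds in DMSO by pin transfer. After 16 hr at 37 C, CellTiter-Fluor was added and fluorescence read 1 hr later.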

Experiment [5] addresses Nuclear receptor subfamily 1 group I member 2 (Homo sapiens) (UniProt O75469). The experiment can be described thus: Human pregnane X receptor (PXR) small molecule agonists, qHTS assay (AID 1346982). Also: nearly all actives have a fitted effect of over 35% in size. Also: potency is read from the fitted curve at half-maximal effect. Summed up: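 PXR-Luc HepG2 cells (CYP3A4 promoter-driven luciferase) were seeded in medium with 5% charcoal-stripped FBS, left 5 hr at 37 C, then exposed to compounds in DMSO for 24 hr. Luminescence was read after ONE-Glo addition.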

Experiment [6] has the same target. The experiment in a line: CYP3A4 induction through human pregnane X receptor (PXR) by small molecules, qHTS assay (AID 1346984). Also: nearly all actives have a fitted effect of over 40% in size. In short, it runs like this: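 DPX-2 cells (HepG2 co-transfected with PXR and CYP3A4 promoter-luciferase) treated with compounds 24 h at 37C; luciferin-IPA CYP3A4 substrate 3uM final added for 3 h, then One-Glo; luminescence read. qHTS format.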

Experiment [7] shares this target. The experiment in a line: Human pregnane X receptor (PXR) activation by small molecules, qHTS assay (AID 1346985). Also: nearly all actives have a fitted effect of over 40% in size. In short, it runs like this: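 DPX-2 cells (HepG2 co-transfected with a PXR response element and a CYP3A4-promoter luciferase construct) were seeded at 2,000 per well, rested 5 hr at 37C, then exposed to DMSO-dissolved compounds for 24 hr. Activation was read as luciferase luminescence.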

Experiment [8] deals with Cytochrome P450 2D6 (Homo sapiens) (UniProt P10635). The experiment in a line: Cytochrome P450 Family 2 Subfamily D Member 6 (CYP2D6) small molecule antagonists: luciferase reporter qHTS assay (AID 1671196). Also: nearly all actives have a fitted effect of over 50% in size. Also: potency is read from the fitted curve at half-maximal effect. In short, it runs like this: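 CYP2D6 enzyme–substrate mix was held with compound for 10 min at room temperature, then NADPH regeneration solution was added and the reaction ran 1 h at room temperature. Luciferin product was detected by luminescence after 20 min with detection reagent.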
Cytochrome P450 2D6 (Homo sapiens), sequence (P10635 whole entry, looked up): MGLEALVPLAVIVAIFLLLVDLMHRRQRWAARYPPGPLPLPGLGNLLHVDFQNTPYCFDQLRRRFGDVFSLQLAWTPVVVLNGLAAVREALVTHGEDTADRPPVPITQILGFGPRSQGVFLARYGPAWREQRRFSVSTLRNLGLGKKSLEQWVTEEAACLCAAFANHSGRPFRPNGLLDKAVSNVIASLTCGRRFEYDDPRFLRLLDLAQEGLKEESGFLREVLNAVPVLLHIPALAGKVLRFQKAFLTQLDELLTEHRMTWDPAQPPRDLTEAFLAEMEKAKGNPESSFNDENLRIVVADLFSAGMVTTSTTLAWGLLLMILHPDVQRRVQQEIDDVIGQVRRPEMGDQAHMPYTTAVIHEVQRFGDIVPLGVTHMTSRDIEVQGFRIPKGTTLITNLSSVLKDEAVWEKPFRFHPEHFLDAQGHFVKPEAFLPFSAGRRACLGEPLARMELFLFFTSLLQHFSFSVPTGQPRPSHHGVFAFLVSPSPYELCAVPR
For orientation: A reporter such as luciferase makes a cellular process visible.

For experiment [9], the target named is Cytochrome P450 2C19 (Homo sapiens) (UniProt P33261). The experiment can be described thus: Cytochrome P450 Family 2 Subfamily C Member 19 (CYP2C19) small molecule antagonists: luciferase reporter qHTS assay (AID 1671197). Also: nearly all actives have a fitted effect of over 65% in size. Also: potency is read from the fitted curve at half-maximal effect. Summed up: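 Inhibition of CYP2C19 was scored from loss of luminescence in a P450-Glo proluciferin substrate assay, NADPH-started and run 1 h at 37C, with ketoconazole as positive control.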
Cytochrome P450 2C19 (Homo sapiens), sequence (P33261 whole entry, looked up): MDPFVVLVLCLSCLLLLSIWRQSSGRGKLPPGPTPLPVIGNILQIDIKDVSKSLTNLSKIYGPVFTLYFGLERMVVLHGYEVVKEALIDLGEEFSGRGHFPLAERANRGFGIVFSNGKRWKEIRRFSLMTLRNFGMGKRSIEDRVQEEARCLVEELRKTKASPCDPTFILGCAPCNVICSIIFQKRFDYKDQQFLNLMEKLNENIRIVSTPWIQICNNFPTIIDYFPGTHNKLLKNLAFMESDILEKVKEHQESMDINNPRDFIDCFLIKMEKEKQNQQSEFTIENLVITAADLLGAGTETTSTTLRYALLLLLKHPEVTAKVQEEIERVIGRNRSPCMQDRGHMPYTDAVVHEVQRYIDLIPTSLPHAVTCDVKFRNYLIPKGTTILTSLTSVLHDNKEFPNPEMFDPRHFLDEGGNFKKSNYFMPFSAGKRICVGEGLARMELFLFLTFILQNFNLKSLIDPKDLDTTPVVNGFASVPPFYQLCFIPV

Experiment [10] addresses Cytochrome P450 1A2 (Homo sapiens) (UniProt P05177). The experiment can be described thus: Cytochrome P450 Family 1 Subfamily A Member 2 (CYP1A2) small molecule antagonists: luciferase reporter qHTS assay (AID 1671199). Also: nearly all actives have a fitted effect of over 50% in size. Also: potency is read from the fitted curve at half-maximal effect. In short, it runs like this:
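Human CYP1A2 activity measured with a P450-Glo proluciferin substrate; compounds in DMSO preincubated 10 min at room temperature with enzyme-substrate mix, then NADPH regeneration system added for 1 h. Luciferin detection reagent, 20 min, luminescence read.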

Experiment [11] addresses Voltage-gated inwardly rectifying potassium channel KCNH2 (Homo sapiens) (UniProt Q12809). The experiment in a line: Human Ether-a-go-go-Related Gene (hERG) channel small molecule antagonists: fluorescence cell-based qHTS assay (AID 1671200). Also: nearly all actives have a fitted effect of over 50% in size. Also: potency is read from the fitted curve at half-maximal effect. In short, it runs like this:
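Read-out: thallium influx as a surrogate for potassium, tracked as fluorescence (480 nm ex/540 nm em) every second for 2 min after Stimulus Buffer addition in dye-loaded hERG-U2OS cells.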

The target of experiment [12] is Cytochrome P450 3A4 (Homo sapiens) (UniProt P08684). The experiment can be described thus: Cytochrome P450 Family 3 Subfamily A Member 4 (CYP3A4) small molecule antagonists: luciferase reporter qHTS assay (AID 1671201). Also: series mostly up to about 120 µM; nearly all actives have a fitted effect of over 50% in size. In short, it runs like this: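 Luminescent readout (RLU) proportional to CYP3A4 activity, from luciferin generated off a proluciferin substrate. Enzyme–substrate mix plus compound 10 min at room temp, NADPH regeneration 1 h, detection reagent 20 min.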
Cytochrome P450 3A4 (Homo sapiens), sequence (P08684 whole entry, looked up): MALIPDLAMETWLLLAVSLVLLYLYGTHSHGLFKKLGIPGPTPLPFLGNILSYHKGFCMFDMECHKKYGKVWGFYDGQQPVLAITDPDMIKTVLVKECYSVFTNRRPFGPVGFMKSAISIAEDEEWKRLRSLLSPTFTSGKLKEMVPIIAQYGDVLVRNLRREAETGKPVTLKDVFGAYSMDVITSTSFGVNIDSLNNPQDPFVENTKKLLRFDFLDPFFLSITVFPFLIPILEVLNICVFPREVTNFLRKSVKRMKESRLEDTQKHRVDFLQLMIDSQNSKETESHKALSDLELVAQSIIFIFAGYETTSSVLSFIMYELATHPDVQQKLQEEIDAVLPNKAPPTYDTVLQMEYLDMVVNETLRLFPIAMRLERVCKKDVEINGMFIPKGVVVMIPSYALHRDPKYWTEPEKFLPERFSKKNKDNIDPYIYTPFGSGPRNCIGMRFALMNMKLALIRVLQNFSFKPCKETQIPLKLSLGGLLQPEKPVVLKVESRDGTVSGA

Experiment [13] concerns the target Cytochrome P450 2C9 (Homo sapiens) (UniProt P11712). The experiment can be described thus: Cytochrome P450 Family 2 Subfamily C Member 9 (CYP2C9) small molecule antagonists: luciferase reporter qHTS assay (AID 1671198). Also: nearly all actives have a fitted effect of over 50% in size. Also: potency is read from the fitted curve at half-maximal effect. Summed up:
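Enzyme-substrate mix preincubated with compound 10 min at room temperature; reaction started with NADPH regeneration solution, 1 h 37C. Luminescent luciferin product read after 20 min detection reagent.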

For experiment [14], the target named is Nuclear receptor subfamily 1 group I member 2 (Rattus norvegicus) (UniProt Q9R1A7). The experiment can be described thus: Rat pregnane X receptor (rPXR) activation by small molecules, qHTS assay (AID 1346983). Also: nearly all actives have a fitted effect of over 20% in size. The settings on record: rPXR luciferase reporter cells, One-Glo luminescence, 24 h; max activation: active compounds read high. Summed up: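 Luminescent readout (One-Glo luciferase, 30 min room temperature) followed 24 hr compound treatment at 37 C of rPXR cells plated 2,000 per well and preincubated 5hr; qHTS format with compounds delivered in DMSO.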
Nuclear receptor subfamily 1 group I member 2 (Rattus norvegicus), sequence (Q9R1A7 whole entry, looked up): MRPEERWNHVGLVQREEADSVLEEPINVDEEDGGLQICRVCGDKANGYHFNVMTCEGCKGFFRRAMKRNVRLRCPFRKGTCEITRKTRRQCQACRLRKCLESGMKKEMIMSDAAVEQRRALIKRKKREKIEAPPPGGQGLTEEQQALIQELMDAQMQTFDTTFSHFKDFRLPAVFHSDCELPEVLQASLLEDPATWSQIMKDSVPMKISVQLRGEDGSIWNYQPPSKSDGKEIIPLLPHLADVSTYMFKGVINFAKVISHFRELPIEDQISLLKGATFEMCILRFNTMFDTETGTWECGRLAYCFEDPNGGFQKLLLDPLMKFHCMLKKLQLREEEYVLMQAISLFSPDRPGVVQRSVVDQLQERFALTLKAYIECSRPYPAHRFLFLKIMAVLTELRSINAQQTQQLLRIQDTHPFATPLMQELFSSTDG

A number with no mark means an inactive call. Inconclusive results are not listed. Calls of active or inactive are those of the source. Calls follow the shape of the dose curve; as a rule, active = well fitted curve in the direction sought with a large enough effect in the repeat runs; inconclusive = weak or mixed curves; inactive = no such curve, though single readings can be large; an effect the other way counts as inactive or inconclusive.
% is scaled to controls: 0 for no effect and ±100 for the full control effect.

Cytochrome P450 2C9 (Homo sapiens), sequence (P11712 whole entry, looked up): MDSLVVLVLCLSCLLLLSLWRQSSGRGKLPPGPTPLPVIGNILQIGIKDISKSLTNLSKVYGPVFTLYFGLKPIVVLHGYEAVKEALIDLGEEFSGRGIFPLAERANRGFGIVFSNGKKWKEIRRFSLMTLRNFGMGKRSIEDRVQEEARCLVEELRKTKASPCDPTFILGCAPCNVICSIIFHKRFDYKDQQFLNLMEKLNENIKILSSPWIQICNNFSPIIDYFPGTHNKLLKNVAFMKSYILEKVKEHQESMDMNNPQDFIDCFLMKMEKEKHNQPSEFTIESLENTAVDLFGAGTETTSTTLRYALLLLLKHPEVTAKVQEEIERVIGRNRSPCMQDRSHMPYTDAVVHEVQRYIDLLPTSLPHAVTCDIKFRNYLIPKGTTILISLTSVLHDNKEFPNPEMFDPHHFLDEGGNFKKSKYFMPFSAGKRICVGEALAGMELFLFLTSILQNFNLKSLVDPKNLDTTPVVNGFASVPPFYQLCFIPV
Nuclear receptor subfamily 1 group I member 2 (Homo sapiens), sequence (O75469 whole entry, looked up): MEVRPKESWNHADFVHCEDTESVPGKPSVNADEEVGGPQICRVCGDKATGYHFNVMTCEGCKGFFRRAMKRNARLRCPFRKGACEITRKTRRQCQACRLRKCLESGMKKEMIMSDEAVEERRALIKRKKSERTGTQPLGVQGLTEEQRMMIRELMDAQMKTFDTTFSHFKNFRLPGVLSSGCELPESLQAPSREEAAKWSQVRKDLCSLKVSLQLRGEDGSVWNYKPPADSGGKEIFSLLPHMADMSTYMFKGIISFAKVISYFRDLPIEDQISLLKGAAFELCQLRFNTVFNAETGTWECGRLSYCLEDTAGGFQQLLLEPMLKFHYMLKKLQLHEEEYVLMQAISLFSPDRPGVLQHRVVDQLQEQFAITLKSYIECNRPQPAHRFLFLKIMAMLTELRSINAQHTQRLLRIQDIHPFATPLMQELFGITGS
Voltage-gated inwardly rectifying potassium channel KCNH2 (Homo sapiens), sequence (Q12809 whole entry, looked up): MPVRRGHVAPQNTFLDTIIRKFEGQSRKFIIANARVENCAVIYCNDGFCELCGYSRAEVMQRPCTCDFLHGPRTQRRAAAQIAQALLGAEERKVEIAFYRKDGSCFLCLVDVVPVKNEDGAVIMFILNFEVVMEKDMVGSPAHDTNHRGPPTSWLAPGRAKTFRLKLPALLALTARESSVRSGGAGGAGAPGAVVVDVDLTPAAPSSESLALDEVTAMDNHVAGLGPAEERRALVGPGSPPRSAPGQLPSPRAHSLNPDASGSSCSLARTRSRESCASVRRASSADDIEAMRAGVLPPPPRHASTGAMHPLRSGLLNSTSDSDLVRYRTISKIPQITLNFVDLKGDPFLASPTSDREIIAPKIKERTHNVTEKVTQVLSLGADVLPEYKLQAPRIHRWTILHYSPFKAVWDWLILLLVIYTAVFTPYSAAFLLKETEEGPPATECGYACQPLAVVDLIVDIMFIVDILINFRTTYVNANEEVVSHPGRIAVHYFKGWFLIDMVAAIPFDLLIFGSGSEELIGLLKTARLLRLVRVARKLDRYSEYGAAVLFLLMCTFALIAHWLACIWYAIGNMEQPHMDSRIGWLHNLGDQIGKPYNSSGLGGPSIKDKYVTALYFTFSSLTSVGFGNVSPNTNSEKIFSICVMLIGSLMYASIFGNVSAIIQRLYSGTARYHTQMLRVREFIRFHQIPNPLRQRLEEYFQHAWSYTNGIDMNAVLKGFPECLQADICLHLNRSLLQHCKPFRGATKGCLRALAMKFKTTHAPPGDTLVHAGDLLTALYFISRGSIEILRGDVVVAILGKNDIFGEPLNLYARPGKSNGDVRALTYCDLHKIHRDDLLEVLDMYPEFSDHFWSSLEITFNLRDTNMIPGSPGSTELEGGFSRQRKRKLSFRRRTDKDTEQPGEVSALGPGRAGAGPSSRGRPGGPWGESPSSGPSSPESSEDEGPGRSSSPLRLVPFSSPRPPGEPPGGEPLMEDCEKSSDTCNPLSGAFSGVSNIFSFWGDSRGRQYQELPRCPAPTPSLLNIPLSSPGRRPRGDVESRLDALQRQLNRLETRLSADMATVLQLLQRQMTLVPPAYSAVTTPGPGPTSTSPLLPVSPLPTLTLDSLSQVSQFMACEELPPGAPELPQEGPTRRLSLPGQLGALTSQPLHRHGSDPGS
Cytochrome P450 1A2 (Homo sapiens), sequence (P05177 whole entry, looked up): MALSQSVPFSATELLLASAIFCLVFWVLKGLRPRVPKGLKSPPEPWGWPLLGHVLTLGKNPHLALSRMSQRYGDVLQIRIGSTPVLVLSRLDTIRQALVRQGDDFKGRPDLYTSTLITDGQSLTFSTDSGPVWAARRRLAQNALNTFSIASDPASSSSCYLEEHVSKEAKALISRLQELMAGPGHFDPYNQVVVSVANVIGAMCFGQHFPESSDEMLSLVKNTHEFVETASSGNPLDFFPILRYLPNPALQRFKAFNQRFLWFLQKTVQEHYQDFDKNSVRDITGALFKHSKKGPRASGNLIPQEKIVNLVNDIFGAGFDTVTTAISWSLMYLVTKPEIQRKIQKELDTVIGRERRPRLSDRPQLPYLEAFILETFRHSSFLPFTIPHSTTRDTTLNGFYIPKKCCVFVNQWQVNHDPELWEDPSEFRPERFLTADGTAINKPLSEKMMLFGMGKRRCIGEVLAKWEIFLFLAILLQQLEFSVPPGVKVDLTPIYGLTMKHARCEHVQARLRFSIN

As to `CS(=O)(=O)c1ccc([C@@H](O)[C@@H](CF)NC(=O)C(Cl)Cl)cc1`, the Potency result in experiment [1], in [2], in experiment [4], in [5], in [6] and in [7] was “inactive” each time. In addition, the Potency result in experiment [8], in [10], in [11] and in experiment [12] was “inactive” each time. Further, the result in experiment [3] was inactive. Besides, the Potency in experiment [9] was 21.9 µM (active).
In the case of `COc1ccccc1OCC(O)COC(N)=O` (stereo not given), the Potency entry in experiment [1], in experiment [2], in experiment [4], in experiment [5], in [6] and in experiment [7] was “inactive” each time. The Potency result in experiment [8], in [13], in experiment [10], in experiment [11] and in experiment [12] was “inactive” each time. Moreover, in experiment [3], the result was inactive.
Consider `Oc1ccccc1F`, for which the Potency result in experiment [1], in experiment [2], in experiment [4], in [5], in experiment [8] and in experiment [9] was “inactive” in each case. Besides, the Potency result in experiment [13], in experiment [11] and in experiment [12] was “inactive” in each case. In experiment [3], the outcome was inactive. The Potency in experiment [10] was 35.5 µM (active).
On to `CO[C@@]1(NC(=O)CSCC#N)C(=O)N2C(C(=O)O)=C(CSc3nnnn3C)CS[C@@H]21`, for which the Potency entry in experiment [1], in [2], in experiment [4], in [5], in [6] and in [7] was “inactive” throughout. For the same compound, the Potency entry in experiment [9], in experiment [11] and in [12] was “inactive” each time. Moreover, in experiment [3], the compound was called inactive. In addition, the max activation in [14] was -3.26%. Also, in [10], the Potency was 24.5 µM (active).
As to `O=C1CCCCC1C1CCCCC1` (stereo not given), the Potency entry in experiment [1], in [2], in experiment [4], in [5], in experiment [8] and in experiment [9] was “inactive” each time. Further, the Potency result in experiment [13], in [10], in experiment [11] and in experiment [12] was “inactive” in each case. For the same compound, in [3], the result was inactive.
Consider `CCN(CC)CCNC(=O)COc1ccc(Cl)cc1`, for which the Potency entry in experiment [1], in experiment [2], in [4], in [5], in [6] and in experiment [7] was “inactive” each time. Also, the Potency entry in experiment [9] and in experiment [13] was “inactive” in each case. In [3], the result was inactive. Also, the Potency in experiment [11] is 13.4 µM (active).
On to `CCCNC(C)C(=O)Nc1c(C)csc1C(=O)OC` (stereo not given), for which the Potency entry in experiment [1], in [2], in experiment [4], in experiment [5], in experiment [6] and in experiment [7] was “inactive” each time. Moreover, the Potency entry in [8], in experiment [9], in [13], in [11] and in [12] was “inactive” throughout. Moreover, in experiment [3], the compound was called inactive.
As for `CC(C)S`, the Potency entry in experiment [1], in experiment [2], in experiment [4], in experiment [5], in experiment [9] and in experiment [13] was “inactive” each time. Besides, the Potency entry in [10], in [11] and in experiment [12] was “inactive” throughout. Also, in experiment [3], the result was inactive.
On to `O=C(O)C(=O)Cc1c[nH]c2ccccc12`, for which the Potency result in experiment [1], in experiment [2], in [4], in [11] and in [12] was “inactive” throughout. Moreover, the compound was classed as inactive in experiment [3]. Moreover, the Potency is 30.6 µM (active) in experiment [5]; 28.3 µM (active) in experiment [8]; 79.6 µM (active) in experiment [9]; 39.9 µM (active) in experiment [13]; 35.6 µM (active) in experiment [10].
`Cc1nc(N)nc(N)c1-c1ccc(Cl)c(Cl)c1`: the Potency entry in experiment [1], in experiment [2], in [4], in experiment [5], in [9] and in [13] was “inactive” in each case. Besides, the Potency entry in experiment [10] and in [12] was “inactive” in each case. Further, the outcome in experiment [3] was inactive. In experiment [8], the Potency is 2.19 µM (active).
Take `CC(C)(C)c1cccc(O)c1`: the Potency entry in experiment [1], in experiment [2], in experiment [4], in [5], in experiment [8] and in [9] was “inactive” in each case. The Potency result in experiment [11] and in [12] was “inactive” in each case. The compound was classed as inactive in [3].
